{"source": "the supplement of paper PMC8728848", "binders": {"B1": {"name": "EEA (Euonymus europaeus) (protein)", "chain": "MASTIIATGPTYRVYCRAAPNYNMIVGKGVAFLAPIDETNELQYWYKDDTYSYIKDEAGLPAFSLVNKATGLTLKHSNHHPVPVKLVTYNPNVVDESVLWSQADDRGDGYSAIRSLTNPASHLEAAPLNDWSYNGAIIMGGVWIDAYNQQWKIEPHTG"}}, "assay_in_all_cases": "glycan array binding signal (z-score within array); higher = stronger binding", "details_in_all_cases": "glycan notation: IUPAC condensed, linker removed", "key": {"[1]": {"molecular_target": "Gal(b1-4)GlcNAc(b1-3)Gal(b1-4)GlcNAc(b1-3)Gal(b1-4)GlcNAc(b1-3)Gal(b1-4)GlcNAc(b1-3)Gal(b1-4)GlcNAc(b1-3)Gal(b1-4)GlcNAc(b1-2)Man(a1-3)[Gal(b1-4)GlcNAc(b1-3)Gal(b1-4)GlcNAc(b1-3)Gal(b1-4)GlcNAc(b1-3)Gal(b1-4)GlcNAc(b1-3)Gal(b1-4)GlcNAc(b1-3)Gal(b1-4)GlcNAc(b1-2)Man(a1-6)]Man(b1-4)GlcNAc(b1-4)GlcNAc", "outline": "(§1)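 Glycan array data were curated from 3228 arrays in the Consortium for Functional Glycomics database and kept only where the protein sequence was available. Glycan names were converted to IUPAC-condensed notation, and columns mapping to the same glycan were averaged. The binding signal is a within-array Z-score, averaged across arrays of the same protein sequence at different concentrations or buffers and across linkers. Negative Z-scores can be read as non-binding.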"}, "Gal3S(b1-4)GlcNAc": {"molecular_target": "Gal3S(b1-4)GlcNAc", "outline": "as §1"}, "Gal3S(b1-4)GlcNAc6S": {"molecular_target": "Gal3S(b1-4)GlcNAc6S", "outline": "as §1"}, "Gal6S(b1-4)GlcNAc6S": {"molecular_target": "Gal6S(b1-4)GlcNAc6S", "outline": "as §1"}, "GalNAc(b1-3)Gal": {"molecular_target": "GalNAc(b1-3)Gal", "outline": "as §1"}, "[2]": {"molecular_target": "GalNAc(b1-4)GlcNAc(b1-2)Man(a1-3)[GalNAc(b1-4)GlcNAc(b1-2)Man(a1-6)]Man(b1-4)GlcNAc(b1-4)GlcNAc", "outline": "as §1"}, "[3]": {"molecular_target": "GlcNAc(b1-2)Gal(b1-3)GalNAc", "outline": "as §1"}, "[4]": {"molecular_target": "GlcNAc(b1-2)Man(a1-3)[GlcNAc(b1-2)Man(a1-6)]Man(b1-4)GlcNAc(b1-4)GlcNAc", "outline": "as §1"}, "[5]": {"molecular_target": "GlcNAc(b1-2)Man(a1-3)[GlcNAc(b1-4)][GlcNAc(b1-2)Man(a1-6)]Man(b1-4)GlcNAc(b1-4)GlcNAc", "outline": "as §1"}, "[6]": {"molecular_target": "GlcNAc(b1-2)[GlcNAc(b1-6)]Man(a1-6)[GlcNAc(b1-2)Man(a1-3)]Man(b1-4)GlcNAc(b1-4)[Fuc(a1-6)]GlcNAc", "outline": "as §1"}, "[7]": {"molecular_target": "GlcNAc(b1-3)Gal(b1-4)GlcNAc(b1-3)Gal(b1-4)GlcNAc(b1-3)Gal(b1-4)GlcNAc(b1-3)Gal(b1-4)GlcNAc(b1-2)Man(a1-3)[GlcNAc(b1-3)Gal(b1-4)GlcNAc(b1-3)Gal(b1-4)GlcNAc(b1-3)Gal(b1-4)GlcNAc(b1-3)Gal(b1-4)GlcNAc(b1-2)Man(a1-6)]Man(b1-4)GlcNAc(b1-4)[Fuc(a1-6)]GlcNAc", "outline": "as §1"}, "GlcNAc(b1-6)GalNAc": {"molecular_target": "GlcNAc(b1-6)GalNAc", "outline": "as §1"}, "Kdn(a2-3)Gal(b1-4)Glc": {"molecular_target": "Kdn(a2-3)Gal(b1-4)Glc", "outline": "as §1"}, "[8]": {"molecular_target": "Neu5Ac(a2-3)Gal(b1-3)GlcNAc(b1-6)GalNAc", "outline": "as §1"}, "[9]": {"molecular_target": "Neu5Ac(a2-3)Gal(b1-3)GlcNAc6S", "outline": "as §1"}, "[10]": {"molecular_target": "Neu5Ac(a2-3)Gal(b1-3)[Fuc(a1-4)]GlcNAc(b1-3)Gal(b1-3)[Fuc(a1-4)]GlcNAc", "outline": "as §1"}, "[11]": {"molecular_target": "Neu5Ac(a2-3)Gal(b1-4)GlcNAc(b1-2)[Neu5Ac(a2-3)Gal(b1-4)GlcNAc(b1-6)]Man(a1-6)[Neu5Ac(a2-3)Gal(b1-4)GlcNAc(b1-2)Man(a1-3)]Man(b1-4)GlcNAc(b1-4)GlcNAc", "outline": "as §1"}, "[12]": {"molecular_target": "Neu5Ac(a2-3)Gal(b1-4)[Fuc(a1-3)]GlcNAc(b1-6)[Gal(b1-3)]GalNAc", "outline": "as §1"}, "[13]": {"molecular_target": "Neu5Ac(a2-3)Gal6S(b1-4)GlcNAc", "outline": "as §1"}, "[14]": {"molecular_target": "Neu5Ac(a2-3)[GalNAc(b1-4)]Gal(b1-4)GlcNAc(b1-3)GalNAc", "outline": "as §1"}, "[15]": {"molecular_target": "Neu5Ac(a2-6)Gal(b1-3)GlcNAc(b1-3)[Gal(b1-4)GlcNAc(b1-6)]Gal(b1-4)Glc", "outline": "as §1"}, "[16]": {"molecular_target": "Neu5Ac(a2-6)Gal(b1-4)GlcNAc(b1-2)Man(a1-6)[Gal(b1-4)GlcNAc(b1-2)Man(a1-3)]Man(b1-4)GlcNAc(b1-4)GlcNAc", "outline": "as §1"}, "[17]": {"molecular_target": "Neu5Ac(a2-6)Gal(b1-4)GlcNAc(b1-2)[Neu5Ac(a2-6)Gal(b1-4)GlcNAc(b1-6)]Man(a1-6)[Neu5Ac(a2-6)Gal(b1-4)GlcNAc(b1-2)Man(a1-3)][GlcNAc(b1-4)]Man(b1-4)GlcNAc(b1-4)GlcNAc", "outline": "as §1"}, "[18]": {"molecular_target": "Neu5Ac(a2-8)Neu5Ac(a2-3)Gal(b1-4)GlcNAc", "outline": "as §1"}, "[19]": {"molecular_target": "Neu5Ac(a2-8)Neu5Ac(a2-8)Neu5Ac(a2-3)[GalNAc(b1-4)]Gal(b1-4)Glc", "outline": "as §1"}, "Neu5Gc(a2-3)Gal(b1-4)Glc": {"molecular_target": "Neu5Gc(a2-3)Gal(b1-4)Glc", "outline": "as §1"}, "[20]": {"molecular_target": "Neu5Gc(a2-3)Gal(b1-4)GlcNAc(b1-3)Gal(b1-4)GlcNAc(b1-2)Man(a1-3)[Neu5Gc(a2-3)Gal(b1-4)GlcNAc(b1-3)Gal(b1-4)GlcNAc(b1-2)Man(a1-6)]Man(b1-4)GlcNAc(b1-4)GlcNAc", "outline": "as §1"}, "[21]": {"molecular_target": "Neu5Gc(a2-3)Gal(b1-4)[Fuc(a1-4)]GlcNAc", "outline": "as §1"}}, "note": "The full list was thinned out, with the strongest signals kept by preference.", "data": [{"binder": "B1", "values": [{"measurement": "glycan array binding signal (z-score)", "setting": "[1]", "value": -0.159}, {"measurement": "glycan array binding signal (z-score)", "setting": "Gal3S(b1-4)GlcNAc", "value": -0.217}, {"measurement": "glycan array binding signal (z-score)", "setting": "Gal3S(b1-4)GlcNAc6S", "value": -0.14}, {"measurement": "glycan array binding signal (z-score)", "setting": "Gal6S(b1-4)GlcNAc6S", "value": -0.097}, {"measurement": "glycan array binding signal (z-score)", "setting": "GalNAc(b1-3)Gal", "value": -0.178}, {"measurement": "glycan array binding signal (z-score)", "setting": "[2]", "value": 0.509}, {"measurement": "glycan array binding signal (z-score)", "setting": "[3]", "value": -0.138}, {"measurement": "glycan array binding signal (z-score)", "setting": "[4]", "value": -0.152}, {"measurement": "glycan array binding signal (z-score)", "setting": "[5]", "value": -0.242}, {"measurement": "glycan array binding signal (z-score)", "setting": "[6]", "value": -0.204}, {"measurement": "glycan array binding signal (z-score)", "setting": "[7]", "value": -0.221}, {"measurement": "glycan array binding signal (z-score)", "setting": "GlcNAc(b1-6)GalNAc", "value": -0.056}, {"measurement": "glycan array binding signal (z-score)", "setting": "Kdn(a2-3)Gal(b1-4)Glc", "value": -0.177}, {"measurement": "glycan array binding signal (z-score)", "setting": "[8]", "value": -0.187}, {"measurement": "glycan array binding signal (z-score)", "setting": "[9]", "value": -0.092}, {"measurement": "glycan array binding signal (z-score)", "setting": "[10]", "value": -0.246}, {"measurement": "glycan array binding signal (z-score)", "setting": "[11]", "value": -0.137}, {"measurement": "glycan array binding signal (z-score)", "setting": "[12]", "value": -0.043}, {"measurement": "glycan array binding signal (z-score)", "setting": "[13]", "value": -0.212}, {"measurement": "glycan array binding signal (z-score)", "setting": "[14]", "value": 0.46}, {"measurement": "glycan array binding signal (z-score)", "setting": "[15]", "value": -0.232}, {"measurement": "glycan array binding signal (z-score)", "setting": "[16]", "value": -0.233}, {"measurement": "glycan array binding signal (z-score)", "setting": "[17]", "value": -0.179}, {"measurement": "glycan array binding signal (z-score)", "setting": "[18]", "value": -0.253}, {"measurement": "glycan array binding signal (z-score)", "setting": "[19]", "value": -0.063}, {"measurement": "glycan array binding signal (z-score)", "setting": "Neu5Gc(a2-3)Gal(b1-4)Glc", "value": -0.084}, {"measurement": "glycan array binding signal (z-score)", "setting": "[20]", "value": -0.183}, {"measurement": "glycan array binding signal (z-score)", "setting": "[21]", "value": -0.482}]}]}
